Whole data set: some 33,000 sequences, median “E-score (-0.5 to 0.5)” near -0.012, cut for the highest 2% near 0.27. The sample as a whole holds a higher share of the highest values than the screen did.
What follows are sequences tested against T1, Vhr1 (UniProt P40522) (assay: PBM E-score (8-mer binding enrichment) (E-score (-0.5 to 0.5)); higher = stronger / more preferred TF binding). Conditions: protein concentration: 200 nM; construct: GST-full length.
T1 sequence: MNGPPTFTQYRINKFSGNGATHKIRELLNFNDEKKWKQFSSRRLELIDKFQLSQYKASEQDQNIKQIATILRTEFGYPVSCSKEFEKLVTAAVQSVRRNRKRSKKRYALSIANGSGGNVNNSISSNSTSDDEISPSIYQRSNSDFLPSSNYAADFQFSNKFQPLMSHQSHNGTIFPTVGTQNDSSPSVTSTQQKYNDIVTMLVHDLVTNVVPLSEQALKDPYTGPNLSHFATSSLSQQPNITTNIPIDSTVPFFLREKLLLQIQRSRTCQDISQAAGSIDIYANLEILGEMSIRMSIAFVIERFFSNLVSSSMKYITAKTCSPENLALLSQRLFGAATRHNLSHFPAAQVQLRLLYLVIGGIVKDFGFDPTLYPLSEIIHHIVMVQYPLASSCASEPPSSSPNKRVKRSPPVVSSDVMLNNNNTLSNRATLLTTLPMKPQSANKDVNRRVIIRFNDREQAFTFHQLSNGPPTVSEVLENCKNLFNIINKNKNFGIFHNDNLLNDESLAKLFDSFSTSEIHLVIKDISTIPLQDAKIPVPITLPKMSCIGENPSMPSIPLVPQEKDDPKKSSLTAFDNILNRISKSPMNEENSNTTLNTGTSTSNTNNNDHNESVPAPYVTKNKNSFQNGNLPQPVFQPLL
Experimental: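 Universal 'all 10-mer' protein binding microarrays (Agilent AMADID 015681) probed with GST-tagged S. cerevisiae TFs (full-length or DBD) made by in vitro transcription/translation (PURExpress), about 100-200 nM. Bound TF was detected with fluorescent anti-GST. Each ungapped 8-mer (which stands for itself and its reverse complement) is scored by the PBM enrichment score (E-score), a modified Wilcoxon-Mann-Whitney statistic from -0.5 to +0.5, computed with the Universal PBM Analysis Suite. Scale: above 0.35 generally sequence-specific binding.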

Sequence | PBM E-score
ATGTGTGG | 0.08
GCCGCGGC | 0.237
GCTGTCAA | -0.125
CTCCCCGA | -0.116
GACAGCTC | -0.0639
CGACAGAG | 0.0418
CGACTAAA | 0.0758
CACCCGAC | 0.0689
GAGTCTCA | 0.256
AATTGAGA | -0.0698
AGCCATGA | 0.228
AGGTCGTA | 0.107
CTAAACAG | -0.00454
ACTCTACA | 0.0564
GACTCCTC | 0.4
GAGTACTC | 0.345
CAACAACA | 0.234
CGGATTGA | 0.132
ACACTGCA | 0.0651
ATGAGTGG | 0.162
ATACTGAG | 0.302
CCCCACCC | 0.36
AGTCATAC | 0.407
AACATCTA | -0.152
GGGAATCA | 0.307

Sequence | PBM E-score
CCTGATTC | 0.367
ATACTCAA | 0.178
CCGACTGA | -0.0635
GGCACATA | 0.13
CTAATGAG | 0.0521
CCTCACGC | 0.0696
GTCCAGCA | -0.0682
CGTCATTA | -0.122
GTTAGTTA | 0.137
GATCATGA | 0.197
CCCGCGGC | 0.272
GGCCCAGA | -0.26
GGACTCAC | 0.372
AAGTAACA | 0.0225
AGTCGACA | 0.197
AGACCTGC | -0.147
CCTGAATC | 0.0923
ATTAGCAA | 0.124
CCGAATCG | 0.101
ACTACAAG | -0.00586
ACTCCCTC | 0.0377
CCTGAGGA | -0.0328
AATGATCA | 0.0798
GCAAACTA | 0.0776
CAGAGTCA | 0.344

Sequence | PBM E-score
AGTATGAA | 0.203
GGTTGTGA | 0.143
ACGCACAG | 0.04
CAGGGTCA | 0.00801
GGACTCCA | 0.13
AGTCACAA | 0.391
CAGTATCC | 0.124
GACACACC | 0.28
CGCGACCC | 0.153
AGTGACTA | 0.367
CAACTATC | 0.125
CATTCACC | 0.0887
ACAAGTCA | 0.174
AGCCATGC | 0.128
CCACAGCA | 0.088
CAACCTTC | -0.171
AAGAATAC | 0.0498
AATGGCTC | 0.137
AGCGAGTA | 0.119
ACTATGTC | 0.091
ACTTCTAT | -0.0176
GCGACTCA | 0.477
ATGCTGTG | 0.116
AATAGCAC | -0.026
CTAAGGAC | -0.0588

Sequence | PBM E-score
GCCCCTCC | 0.331
ATGGAGTG | -0.0367
ATGTAGTA | 0.0473
AATTTAGT | 0.256
AACTCATC | 0.209
ACATAGTG | 0.314
GCACCGCA | 0.0151
CATGGCTA | 0.224
CAATCCTG | 0.122
GCCCGCCC | 0.137
ATTCACCG | 0.159
GACACCTC | 0.0308
GACTACAC | 0.315
CGCTCACA | 0.137
ATTCAGCG | -0.0101
CCCGACTC | 0.426
TATAGGAA | 0.0238
GGCGCTAC | -0.192
ACGATGCC | -0.257
GTTAATCA | 0.296
AACTCACC | 0.224
ATGTGCGC | -0.0331
CCTGACAA | 0.0179
GTTCTTGA | -0.0686
CGTCAGTA | 0.02

Sequence | PBM E-score
ACCTGCCC | 0.0405
CGTCAACG | -0.0358
ACTCAGGG | 0.27
TATGCTCA | 0.0368
CGGCCAAC | 0.0556
CTGACTCC | 0.47
ACCCTCCC | 0.307
CATGCTCC | -0.08
AAAGATGC | -0.193
AGCACTGG | -0.0591
GGGCTTCA | -0.00484
AATTCGCG | -0.02
AGTCAGCC | 0.402
CGAAGTGC | -0.107
CTTCTGCA | -0.194
ACATGACG | -0.0758
CTTAGTCA | 0.376
AAGTCAGC | 0.281
ATCAAAGG | -0.0468
GTAACCAA | 0.103
AGAAGCGC | 0.16
CTGATACA | 0.0817
AATGATAA | 0.106
AAGCAAGT | -0.0526
CCGTTACG | -0.0486

Sequence | PBM E-score
CGACCCCC | -0.261
CTGGGTGA | 0.275
AGGCATCG | -0.22
CTGCCCCA | 0.0236
ACTCGCTA | 0.133
ACGAATCT | -0.0246
CATGAATC | 0.31
GTAATGTA | -0.131
GCAAGTCA | 0.279
ATGATATG | 0.315
CGCAGTCC | 0.0797
CGTTGCCC | -0.166
GCTTAGTA | -0.171
CCTGAGTC | 0.461
AGTAATCG | 0.141
GATCAGTA | 0.121
AATGAGTG | 0.157
ACCACCCG | -0.0147
AATGAATC | 0.23
ACACAGCC | 0.232
CAGAAGAG | -0.189
ATCCATCG | 0.0134
TAATCAAA | 0.101
CTCACTCA | 0.0981
ATGCTTTG | 0.0636

Sequence | PBM E-score
ATAGACGG | 0.00408
AGGAATCA | 0.28
CTAAGCCA | -0.0787
AAGTACTC | 0.0478
ATGCAGTA | 0.0873
GCCACACC | 0.134
CACAGCCG | 0.281
CTCAATAC | 0.226
GGATAACC | -0.112
CCAATTCC | -0.0792
CAACAACG | 0.087
ACTCACTC | 0.254
ATGGATCC | 0.144
GGTGGTCA | 0.00378
AACCCACT | 0.246
ACCCCTGA | 0.143
GGTCAGCA | 0.15
ACGACAAA | 0.092
CACTGATA | 0.0775
ATGACTTC | 0.341
ACTGCGAG | 0.0985
ACGCGATG | 0.148
AATGATGC | 0.0924
GGACTAAC | -0.00735
